Screening data: PubChem BioAssay, National Center for Advancing Translational Sciences (NCATS)
Rows were chosen to be rich in hits. Some 9.8% of all compounds tested hit in one or more screens of this group.
HPGD inh: HPGD (human) dehydrogenase inhibition; purified HPGD, NADH fluorescence kinetic, PGE2 substrate; Potency, µM, usual class: inhibitors; hit rate 4.3% among 150,000
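20 nM HPGD preincubated 15 min at room temperature with compound in 50 mM Tris-HCl pH 8, 0.01% Tween 20. Started with 1 mM NAD+ and 30 uM prostaglandin E2; NADH fluorescence (360/450 nm) read 5 times over 30-s intervals, last minus first.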
HTT cytoprotect: cytoprotection in Huntington HTT-Q103 PC12 cell model; PC12 HTT-Q103 induced, cytoprotection, ATP luminescence, 40 h; Potency, µM (highest dose often 56.4 µM), most hits filed as activators; hit rate 0.14% among 230,000; active = well fitted curve in the direction sought with a large enough effect; inconclusive = small, poorly fitted or top-dose-only effect, or another doubt; inactive = no such curve, though single readings can be large; an effect the other way counts as inactive or inconclusive; note: nearly all actives have a fitted effect of over 45% in size
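Huntington model: PC12 line, ecdysone-inducible HTTQ103 exon1–GFP, tebufenozide 100 nM. Test articles in a dose series. Endpoint luminescence from cellular ATP.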
ALDH1A1 inh: inhibitors of human aldehyde dehydrogenase 1A1; Purified ALDH1A1, NADH fluorescence, propionaldehyde substrate; Potency, µM (top dose mostly 75.3 µM), actives largely listed as inhibitors; hit rate 7.3% among 220,000; AID 1030
CBFb-RUNX1 inh: inhibitors of human CBF-beta and RUNX1 interaction; Q01196+Q13951; AlphaScreen CBFb-His/RUNX1-biotin binding, biochemical; Potency, µM (highest dose often 59.8 µM), most hits filed as inhibitors; 230,000 tested, under 10 active; active = well fitted curve in the direction sought with a large enough effect; inconclusive = small, poorly fitted or top-dose-only effect, or another doubt; inactive = no such curve, though single readings can be large; an effect the other way counts as inactive or inconclusive
Target sequence (Q01196 whole entry, looked up): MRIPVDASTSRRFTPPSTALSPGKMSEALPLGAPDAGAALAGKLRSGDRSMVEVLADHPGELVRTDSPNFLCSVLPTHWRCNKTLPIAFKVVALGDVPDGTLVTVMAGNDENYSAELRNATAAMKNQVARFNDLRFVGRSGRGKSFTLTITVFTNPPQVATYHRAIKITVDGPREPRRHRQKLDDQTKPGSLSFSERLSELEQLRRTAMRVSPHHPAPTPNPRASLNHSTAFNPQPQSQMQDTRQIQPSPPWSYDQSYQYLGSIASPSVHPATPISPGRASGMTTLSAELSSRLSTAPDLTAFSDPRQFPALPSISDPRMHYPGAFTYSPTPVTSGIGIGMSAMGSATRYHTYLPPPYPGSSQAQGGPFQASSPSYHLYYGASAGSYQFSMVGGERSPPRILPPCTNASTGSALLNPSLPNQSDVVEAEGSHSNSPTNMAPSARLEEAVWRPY
Target sequence (Q13951 whole entry, looked up): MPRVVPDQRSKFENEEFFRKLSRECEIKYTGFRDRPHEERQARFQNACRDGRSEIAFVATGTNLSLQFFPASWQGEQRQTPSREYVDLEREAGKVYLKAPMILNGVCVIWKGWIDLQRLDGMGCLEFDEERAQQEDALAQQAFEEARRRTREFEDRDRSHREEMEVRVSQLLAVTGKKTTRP
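Bead-based AlphaScreen assay; binding partners His-tagged CBF-beta and biotinylated RUNX1 at 30 nM each. Compound exposure 15 min after a 20-min protein preincubation; bead step 90 min; all steps at room temperature.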
HTT aggregate: inhibitors of mutant huntingtin aggregate formation in PC12 cells; Potency, µM (highest dose often 46.1 µM), actives largely listed as inhibitors; hit rate 1.1% among 220,000; PC12 HttQ103-GFP aggregates, Acumen cytometry, 40 h; active = well fitted curve in the direction sought with a large enough effect; inconclusive = small, poorly fitted or top-dose-only effect, or another doubt; inactive = no such curve, though single readings can be large; an effect the other way counts as inactive or inconclusive; note: nearly all actives have a fitted effect of over 60% in size
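Aggregates are detected as GFP objects 1–25 µm with signal 6 STDEV over background in lysates of induced PC12 cells. These carry Huntingtin exon 1 with 103 glutamines fused to GFP under an ecdysone promoter; compounds titrated.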
JMJD2E inh: inhibitors of human JMJD2E histone demethylase | B2RXH2 | JMJD2E catalytic domain, FDH-coupled NADH fluorescence (FDH is formaldehyde dehydrogenase) | Potency, µM (series often up to 57.1 µM), hits mostly inhibitors | hit rate 1.6% among 230,000 | AID 2147; note: nearly all actives have a fitted effect of over 50% in size
Of the large screens only hits and unclear results are named; the others gave an inactive call. Unless noted, calls come from the whole dose curve; as a rule, active = well fitted inhibition curve with a large enough effect (not every such curve was filed as active); inconclusive = small, poorly fitted or top-dose-only effect, or another doubt; inactive = no such curve, though single readings can be large or run the other way.

Cc1nc(Cl)cc(CS(=O)(=O)c2ccc(Cl)cc2)n1	ALDH1A1 inh 20µM (no result: HPGD inh)
CCOC(=O)c1c(NC(=O)C(C)N2CCN(C(=O)c3ccco3)CC2)sc2c1CCCC2 (stereo unspecified)	HPGD inh inconclusive, ALDH1A1 inh 22µM, JMJD2E inh inconclusive
O=c1[nH]c2c(s1)C(c1ccco1)C1C3CCC(C3)C1S2 (stereo unspecified)	ALDH1A1 inh 13µM
CCOc1ccc(CCNC(=O)CSc2nn(-c3ccc(C)c(Cl)c3)c(=S)s2)cc1OCC	ALDH1A1 inh 28µM
Cc1ccc(C(=O)CSc2ccc(-c3cccnc3)nn2)cc1	none (no result: HPGD inh)
Cc1cc(C)c(C)c(OCC(=O)NCC2CCCO2)c1 (stereo unspecified)	HPGD inh inconclusive
c1ccc(CCNc2ncnc3scc(C4COc5ccccc5O4)c23)cc1 (stereo unspecified)	ALDH1A1 inh 0.056µM
COc1cccc(NC(=S)N2CCN(c3ccc([N+](=O)[O-])cc3)CC2)c1	ALDH1A1 inh 7.9µM (no result: HPGD inh)
O=c1c(O)c(-c2ccc(O)c(O)c2)oc2c(OC3OC(CO)C(O)C(O)C3O)c(O)cc(O)c12 (stereo unspecified)	HPGD inh 28µM, ALDH1A1 inh inconclusive (no result: HTT aggregate)
CN(C)CCn1c(N)nc2ccccc21	none (no result: HPGD inh, ALDH1A1 inh)
OC[C@@H]1O[C@@H](n2cnc3cncnc32)[C@@H](O)[C@H]1O	none (no result: HPGD inh, ALDH1A1 inh, CBFb-RUNX1 inh, HTT aggregate, JMJD2E inh)
O=C(NCc1ccc2c(c1)OCO2)c1cccc(F)c1	HPGD inh 16µM
CCCCN(CC)Cc1ccc(CNC(=S)Nc2cccc(F)c2)o1	ALDH1A1 inh 14µM (no result: HPGD inh)
CC(O)c1nc2ccccc2n1CC(=O)Nc1ccc(F)cc1Cl (stereo unspecified)	none (no result: HPGD inh)
COc1ccc(NC(=O)CSc2ncnc3c2cnn3Cc2ccccc2)cc1OC	ALDH1A1 inh inconclusive
Cc1cc(C)nc(/N=C(\N)Nc2ccc(SC(F)F)cc2)n1	none (no result: HPGD inh, ALDH1A1 inh)
CC(C)c1ccc(NC(=S)Nc2ccc3[nH]c(=O)[nH]c3c2)cc1	ALDH1A1 inh 39.8µM (no result: HPGD inh)
CCOc1cccc(N2C(=O)CC(N3CCC(C(N)=O)(N4CCCCC4)CC3)C2=O)c1 (stereo unspecified)	ALDH1A1 inh 25.1µM
Cc1nn(Cc2cccc(C(=O)NC34CC5CC(CC(C5)C3)C4)c2)c(C)c1Br	ALDH1A1 inh inconclusive, HTT aggregate 20µM
N/C(=N\OC(=O)c1cccc2ccccc12)c1ccncc1	JMJD2E inh inconclusive (no result: HPGD inh, ALDH1A1 inh)
CCCCC1=CC2=C(c3ccco3)C(=O)C(C)(OC(=O)c3ccc(OC)cc3)C(=O)C2=CN1Cc1ccc2c(c1)OCO2 (stereo unspecified)	ALDH1A1 inh 3.55µM, CBFb-RUNX1 inh inconclusive
CC1CCCN(C(=S)SCC(=O)c2cc(Br)cc(Br)c2O)C1 (stereo unspecified)	ALDH1A1 inh 25µM, JMJD2E inh inconclusive (no result: HPGD inh)
Oc1ccccc1/C=N/Nc1ccnc(SCc2ccccc2)n1	HPGD inh 28µM
O=C(c1cccc(Cl)c1)N1CCCC(C(=O)N2CCCCCC2)C1 (stereo unspecified)	ALDH1A1 inh inconclusive
CCOC(=O)C1=C(C)NC(=O)NC1C (stereo unspecified)	HTT aggregate inconclusive
C=CCn1c(SCc2ccc(C(=O)NCCO)cc2)nc2sc(C)c(C)c2c1=O	none (no result: HPGD inh)
CC(=C1C(=O)c2ccccc2C1=O)N1CCN(Cc2ccccc2)CC1	ALDH1A1 inh 10µM
Cc1ccc(CSc2nc3ccccc3cc2C=O)cc1	HPGD inh 5µM, ALDH1A1 inh inconclusive, HTT aggregate inconclusive
COC1C(O)COC1/C=C/c1ccccc1 (stereo unspecified)	HTT cytoprotect inconclusive (no result: HPGD inh, HTT aggregate, JMJD2E inh)
O=C(CNC(=O)c1ccc(Oc2ccccc2)cc1)OC1CCCCC1=O (stereo unspecified)	ALDH1A1 inh 22µM, JMJD2E inh inconclusive
CN1CCN(C(=S)Nc2cc([N+](=O)[O-])ccc2Cl)CC1	ALDH1A1 inh 20µM
C=CCc1c(C)nc(N2CCSCC2)[nH]c1=O	none (no result: HPGD inh, ALDH1A1 inh)
CN=C1SC(C(=O)Nc2ccccc2Cl)CC(=O)N1c1ccc(OC(F)(F)Cl)cc1 (stereo unspecified)	HTT cytoprotect inconclusive (no result: HPGD inh)
COc1cccc(CNC(=O)Cc2ccc(Br)cc2)c1	none
COc1ccc(/C=N/NC(=O)c2cccc(Br)c2)cc1COc1ccccn1	none (no result: HPGD inh, ALDH1A1 inh)
CCN(CC)C(=O)CSc1nc(C)cc(-c2cccs2)c1C#N	ALDH1A1 inh 13µM
Cc1noc(C)c1-c1ccc2ncnc(NCc3ccc(Br)cc3)c2c1	none (no result: HPGD inh, HTT cytoprotect, ALDH1A1 inh, HTT aggregate, JMJD2E inh)
COC(=O)c1c(NC(=O)COC(=O)c2ccccc2O)sc2c1CCCCC2	HPGD inh inconclusive, ALDH1A1 inh inconclusive, JMJD2E inh inconclusive
CC(C)(C)c1cc(C(=O)NCc2ccccc2)ccn1	HTT aggregate 11µM
O=C(Nc1ccc(Cl)cc1)OCCN1CCN(Cc2ccccc2)CCC1=O	none (no result: HTT aggregate, JMJD2E inh)
Cc1ccc2c(c1)N(CC(=O)NCc1ccco1)C(=O)CO2	none
CC(C)(C)C(=O)c1sc2nc(-c3cccs3)cc(C(F)(F)F)c2c1N	HPGD inh inconclusive, ALDH1A1 inh inconclusive, JMJD2E inh 6.3µM
CCOc1ccc(NC(=O)Cc2ccccc2)cc1	HPGD inh 12.6µM (no result: HTT cytoprotect)
O=C(c1ccc(S(=O)(=O)N2CCCCC2)cc1)N1CCCc2ccccc21	ALDH1A1 inh inconclusive, HTT aggregate inconclusive
COc1cc(/C=N/NC(=O)C(=O)NCc2cccnc2)cc(OC)c1OC	none
COc1cc(C2NC(=S)NC(c3ccccc3)=C2C(C)=O)cc(Cl)c1OCC(=O)O (stereo unspecified)	ALDH1A1 inh inconclusive
CCN(CC)C(=O)Nc1ccc(OC[C@H](O)CNC(C)(C)C)c(C(C)=O)c1	none (no result: HPGD inh, ALDH1A1 inh, CBFb-RUNX1 inh, JMJD2E inh)
COc1ccc(NC(=O)c2cc(S(=O)(=O)N3CCOCC3)cs2)cc1	none (no result: HPGD inh)
CC(C)(C)Nc1nc(Cl)nc(N(C#N)CN2C(=O)c3ccccc3S2(=O)=O)n1	none (no result: HPGD inh)
O=C(NC1CCCCCC1)C1CCC(CNS(=O)(=O)c2ccc(Br)s2)CC1 (stereo unspecified)	none (no result: HTT cytoprotect)
Cc1nc(-n2ncc(C#N)c2N)c2c3c(sc2n1)CCC3	none
Cc1ccc(C2CC(C(F)(F)F)n3nc(C(=O)NCc4c(C)nn(C)c4C)c(Cl)c3N2)cc1 (stereo unspecified)	HTT aggregate 13µM
Cc1cc(C(=O)COC(=O)c2ccc([N+](=O)[O-])o2)c(C)n1CC1CCCO1 (stereo unspecified)	ALDH1A1 inh 16µM (no result: HPGD inh)
CCN(CC)C(=O)CC(c1ccc(F)cc1)c1ccco1 (stereo unspecified)	HPGD inh 20µM, ALDH1A1 inh inconclusive
COC(=O)CSC1=C(C#N)C(c2ccccc2)CC(=O)N1 (stereo unspecified)	ALDH1A1 inh 16µM
COC(=O)c1cc(NC(=O)c2ccc(F)cc2)cc(C(=O)OC)c1	JMJD2E inh inconclusive (no result: HPGD inh, HTT cytoprotect, HTT aggregate)
